Measured values as given in ChEMBL document CHEMBL1157539, “Thousands of chemical starting points for antimalarial lead identification” (Nature, 2010).

Columns and labels:
Type in all cases: functional
[1] = test system: Plasmodium falciparum; experiment: GSK_TCMDC: Inhibition of Plasmodium falciparum 3D7 in whole red blood cells, using parasite LDH activity as an index of growth. Test compounds present at 2uM
[2] = test system: Plasmodium falciparum; experiment: GSK_TCMDC: Inhibition of Plasmodium falciparum Dd2 in whole red blood cells, using parasite LDH activity as an index of growth. Test compounds present at 2uM
[3] = test system: HepG2; experiment: GSK_TCMDC: Percent inhibition of human HepG2 cell line. Test compounds present at 10uM.

Row | SMILES | Inhibition [1] [%] | Inhibition [2] [%] | Inhibition [3] [%]
1 | CC(=O)Nc1ccc(COc2ccc(Nc3ccnc4cc(-c5ccccn5)ccc34)cc2)cc1.Cl | 99 | 94 | 99
2 | CCN(CC)c1ccc(C(c2ccc(N(CC)CC)cc2)c2ccc([N+](=O)[O-])cc2)cc1 | 82 | 63 | 20
3 | c1cc(-c2nc3ccccc3[nH]2)nc(-c2nc3ccccc3[nH]2)c1 | 87 | 24 | 7
4 | CC[C@H](NC(=O)c1ccc(NC(=O)OC(C)(C)C)cc1)C(=O)N[C@@H](CO)C(=O)NCCCCc1ccccc1 | 98 | 94 | 0
5 | FC(F)(F)c1cccc(Nc2nc(-c3ccccc3)nc3ncccc23)c1 | 97 | 97 | 17
6 | C[C@H](NC(=O)c1c(CN2CCC(N3CCCCC3=O)CC2)c(-c2cccs2)nc2ccccc12)C1CCCCC1 | 91 | 73 | 8
7 | FC(F)(F)c1ccc2[nH]ccc(=NN=CC=Cc3ccccc3)c2c1 | 82 | 9 | 0
8 | CC(C)CN1CCCN(Cc2cccc(NC(=O)c3cc4ccccc4s3)c2)CC1.O=C(O)C(F)(F)F | 87 | 6 | 5
9 | O=C(O)C(F)(F)F.OCC1CCN(Cc2ccc(-c3cccc(-c4nc5cc(C(F)(F)F)ccc5[nH]4)c3)cc2)CC1 | 99 | 73 | 19
10 | Cc1[nH]c(C)c(-c2ccc(CCc3cccc(C(F)(F)F)c3)nc2)c(=O)c1Cl | 99 | 97 | 28
11 | Cc1cc(-c2ccc(NC(=O)N3CCc4cc(Br)c(N5CCN(C)CC5)cc43)cc2)cc(C)n1 | 92 | 4 | 29
12 | O=C(O)c1ccc(-c2cnc3ccc(NC4CCC(O)CC4)nn23)cc1 (configuration not stated) | 98 | 90 | 9
13 | Cl.Fc1ccccc1COc1ccc(Nc2ncnc3ccc(-c4nnc(C(F)(F)F)o4)cc23)cc1Cl | 100 | 46 | 7
14 | COc1cc(F)c2ncc(Cl)c(CCN3CCC(NCc4ccc5c(c4)OCCO5)CC3)c2c1.Cl | 97 | 92 | 35
15 | COc1ccc(-c2ccc(S(=O)(=O)Nc3cc4c(cc3OC(C)C)CCN(C)CC4)cc2)cc1.Cl | 98 | 2 | 16
16 | COc1ccc2nc(C)cc(Nc3ccc(Oc4ccc5ccccc5c4Cl)c(Cl)c3)c2c1 | 100 | 98 | 32
17 | CCCCCCCCCCNCC(O)c1ccc(O)c(C(=O)OC)c1 (configuration not stated) | 97 | 97 | 3
18 | O=C(O)C(F)(F)F.c1cc(-c2ccc(CNC3CC3)cc2)cc(-c2nc3ccccc3[nH]2)c1 | 96 | 8 | 17
19 | Cc1[nH]c(C)c(-c2ccc(/C=C/c3ccccn3)cc2)c(=O)c1Cl | 97 | 96 | 0
20 | O=C(O)C(F)(F)F.c1ccc(CN2CCC(NCc3ccc(-c4cccc(CNC5CCCC5)c4)cc3)CC2)cc1 | 100 | 100 | 55

Row | SMILES | Inhibition [1] [%] | Inhibition [2] [%] | Inhibition [3] [%]
21 | O=C(NCCc1ccccc1)N(Cc1cccc(-c2ccc(CNC3CCCC3)cc2)c1)C1CCN(Cc2ccccc2)CC1.O=C(O)C(F)(F)F | 98 | 84 | 36
22 | CCOC(=O)c1ccc(NC(=O)Nc2cccc(-c3cccc(-c4nc5cccc(C)c5[nH]4)c3)c2)cc1 | 100 | 99 | 37
23 | CN(CCN)Cc1ccc(-c2ccc(-c3nc4cc(F)ccc4[nH]3)s2)cc1.O=C(O)C(F)(F)F | 96 | 81 | 31
24 | COc1cc2nc(N3CCC(CNC(=O)c4ccc(-c5ccc(C(=O)N(C)C)cc5O)cc4)CC3)nc(N)c2cc1OC | 100 | 90 | 2
25 | COc1ccc2nccc([C@@H](O)CN3CCC(NCC(=O)Nc4cc(F)cc(F)c4)CC3)c2n1.O=C(O)C(=O)O | 89 | 28 | 18
26 | CCCNC(=O)c1cncc(-c2ccc(CNC(CC)c3ccccc3)cc2)c1.O=C(O)C(F)(F)F (configuration not stated) | 92 | 1 | 20
27 | O=C(Nc1cccc(-c2cccc(-c3ccc(F)cc3)n2)c1)c1ccc([N+](=O)[O-])o1 | 99 | 42 | 100
28 | COc1ccc2nccc(C(=O)NC3CCC(CCN4CCc5cc(C#N)ccc5C4)CC3)c2c1.Cl (configuration not stated) | 97 | 1 | 12
29 | O=C(CN1CCC(NCc2cnc(-c3ccc(Cl)cc3)[nH]2)CC1)N1CCc2ccccc21 | 100 | 5 | 11
30 | COc1ccc2nc(C)cc(NC3Cc4ccccc4C3)c2c1.Cl | 98 | 13 | 20
31 | O=C(Nc1cccc(CN2CCCN(CC3CC3)CC2)c1)c1ccc(Cl)c(Cl)c1.O=C(O)C(F)(F)F | 92 | 5 | 13
32 | O=C(Nc1ccc(Oc2cccnc2)cc1)C1CCN(Cc2cc(Cl)ccc2O)CC1 | 83 | 1 | 37
33 | CO/C(=C\C=C\c1cc2cc(Cl)c(Cl)cc2[nH]1)C(=O)NCCCN(C)CCN(C)c1ccccc1 | 96 | 59 | 38
34 | Nc1nc(N)c2cc(S(=O)(=O)c3ccc4ccccc4c3)ccc2n1 | 95 | 51 | 14
35 | CC(C)c1ccc(NC(=O)Nc2ccc(CCNCCCc3ccccc3)cc2)cc1 | 100 | 56 | 22
36 | CCN1CCC(N(Cc2ccc(-c3ccc(C(F)(F)F)cc3)cc2)C(=O)Cn2nc(C)c(=O)cc2SCc2ccc(F)cc2)CC1.O=C(O)C(O)C(O)C(=O)O | 94 | 94 | 77
37 | COc1ccc2nccc([C@@H](O)CN3CCC(NCc4cc5ccccc5s4)CC3)c2c1.O=C(O)C(=O)O | 97 | 53 | 8
38 | CC1CCCCN1S(=O)(=O)c1ccc(NC(=O)c2cc(-c3ccccc3O)n[nH]2)cc1 (configuration not stated) | 90 | 96 | 26
39 | COc1ccccc1CNC(=O)c1ccc(N2CCN(c3ccncc3)CC2)cn1.O=C(O)C(F)(F)F | 96 | 17 | 16
40 | O=C(CCc1c[nH]cn1)Nc1cccc(-c2ccc(-c3nc4ccccc4[nH]3)cc2)c1 | 100 | 60 | 24

Row | SMILES | Inhibition [1] [%] | Inhibition [2] [%] | Inhibition [3] [%]
41 | Fc1ccc2[nH]c(-c3cccc(-c4ccc(CN5CCCCC5)cc4)c3)nc2c1.O=C(O)C(F)(F)F | 99 | 97 | 46
42 | COc1cc(C(=O)N2CCOC(CCN3CCC4c5ccccc5CC43)(c3ccc(Cl)c(Cl)c3)C2)cc(OC)c1OC (configuration not stated) | 88 | 82 | 32
43 | CN(Cc1cccc(O)c1)C1CCN(c2cc(NC(=O)c3cccc(F)c3)ccn2)CC1.O=C(O)C(F)(F)F | 98 | 37 | 0
44 | CCCN(CCC)CCCN(CCCN(CCC)CCC)c1cc(C)nc(Nc2ccc(Cl)cc2)n1.Cl | 100 | 100 | 34
45 | CN(C)CCN(Cc1ccccc1)c1ccc([N+](=O)[O-])cc1C(F)(F)F.O=C(O)C(F)(F)F | 96 | 89 | 40
46 | CCCCn1c(C(C)Oc2ccc(Cl)cc2Cl)nc2cc(S(N)(=O)=O)ccc21 (configuration not stated) | 94 | 45 | 24
47 | Cc1cccc2nc(-c3ccc(-c4cccc(CN5CCC(CO)CC5)c4)s3)[nH]c12.O=C(O)C(F)(F)F | 99 | 61 | 20
48 | CCCCCCCN1CC[C@@H](CCCc2ccnc3ccc(OC)cc23)[C@@H](CNC)C1.O=C(O)C(=O)O | 100 | 95 | 25
49 | Cc1cc(-c2ccc3c(c2)CCN(CCCOc2ccc4c(c2)CCN4C(=O)/C=C/c2ccccc2Cl)CC3)no1 | 88 | 50 | 52
50 | CCC(CO)NCC(O)Cn1c2ccc(Cl)cc2c2cc(Cl)ccc21 (configuration not stated) | 96 | 88 | 11
51 | COc1cccc(C2CCN(CCN3CCC(NC(=O)c4ccc(-c5ccc(C#N)cc5)cc4)CC3)CC2)c1 | 98 | 47 | 28
52 | CC(=O)OCCN1C(=O)c2ccc3c4c(ccc(c24)C1=O)C(=O)N(CCOC(C)=O)C3=O | 94 | 1 | 2
53 | CCN(CC)S(=O)(=O)c1ccc(C(C)NC(=O)c2ccccc2COc2ccccc2)cc1 (configuration not stated) | 100 | 89 | 0
54 | COc1ccc(NC(=O)Nc2cccc(-c3cccc(-c4nc5cccc(C)c5[nH]4)c3)c2)cc1 | 100 | 43 | 0
55 | COc1ccc2c(=NN=Cc3c(OC)ccc4ccccc34)cc(C)[nH]c2c1 | 100 | 85 | 7
56 | O=C(/C=C/c1c[nH]c2ccccc12)NCCCCCN1CCC(c2c[nH]c3ccccc23)CC1 | 96 | 0 | 20
57 | Cl.Oc1ccc(Cc2ccccc2)cc1CNC1CCCCC1 | 96 | 98 | 30
58 | CCCc1c(C(=O)Nc2ccc3c(c2)CCN(C2CCC2)CC3)cnn1-c1ccc(Cl)cc1.O=C(O)C(F)(F)F | 92 | 12 | 64
59 | COc1cc2c(cc1OC)CN(CCCCc1ccc(NC(=O)c3cc(Cl)cc(Cl)c3)cc1)CC2 | 95 | 4 | 21
